Common to all, as to design: scale not given: direction of the effect not stated beside the values
Assay [1] deals with Protein translocase subunit SecA (Escherichia coli (strain K12)) (UniProt P10408). Briefly: Assay to Identify E. coli SecA ATPase Inhibitors. In kind it is functional. The settings on record: 30 µM.
For assay [2], the target named is T1, Ubiquitin-activating enzyme e1, putative (Leishmania donovani (strain BPK282A1)) (UniProt E9BSI1).
T1 sequence (whole entry): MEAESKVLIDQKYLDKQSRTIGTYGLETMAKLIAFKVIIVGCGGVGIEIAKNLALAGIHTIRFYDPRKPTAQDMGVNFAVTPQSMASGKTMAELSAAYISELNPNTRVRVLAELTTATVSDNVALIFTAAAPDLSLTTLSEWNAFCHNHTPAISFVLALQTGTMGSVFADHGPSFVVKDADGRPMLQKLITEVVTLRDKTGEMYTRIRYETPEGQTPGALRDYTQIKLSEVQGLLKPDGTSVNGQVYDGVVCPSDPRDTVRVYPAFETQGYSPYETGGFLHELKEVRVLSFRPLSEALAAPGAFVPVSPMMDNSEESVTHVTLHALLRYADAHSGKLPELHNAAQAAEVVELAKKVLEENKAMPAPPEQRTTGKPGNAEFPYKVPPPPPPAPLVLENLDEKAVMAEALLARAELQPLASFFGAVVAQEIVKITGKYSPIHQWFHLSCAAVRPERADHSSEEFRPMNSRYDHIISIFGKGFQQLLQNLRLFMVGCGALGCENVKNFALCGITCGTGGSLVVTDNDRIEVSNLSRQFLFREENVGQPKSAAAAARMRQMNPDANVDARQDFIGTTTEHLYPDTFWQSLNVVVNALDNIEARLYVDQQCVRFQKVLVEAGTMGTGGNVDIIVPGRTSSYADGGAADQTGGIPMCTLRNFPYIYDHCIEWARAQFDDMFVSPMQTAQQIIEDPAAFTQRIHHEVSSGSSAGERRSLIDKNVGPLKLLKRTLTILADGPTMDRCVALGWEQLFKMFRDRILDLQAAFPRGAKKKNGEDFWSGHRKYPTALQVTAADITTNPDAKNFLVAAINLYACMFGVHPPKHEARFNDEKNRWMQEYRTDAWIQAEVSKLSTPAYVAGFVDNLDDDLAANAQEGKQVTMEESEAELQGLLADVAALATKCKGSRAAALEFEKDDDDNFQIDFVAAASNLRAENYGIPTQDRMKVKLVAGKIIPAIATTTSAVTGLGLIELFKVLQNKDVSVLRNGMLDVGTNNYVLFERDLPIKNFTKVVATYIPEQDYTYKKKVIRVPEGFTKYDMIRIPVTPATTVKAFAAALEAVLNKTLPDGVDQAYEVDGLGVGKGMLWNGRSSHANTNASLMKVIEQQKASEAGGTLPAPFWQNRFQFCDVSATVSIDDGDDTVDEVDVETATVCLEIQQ
As to the kind of experiment: Leishmania donovani Ubiquitin Activating Enzyme (LdE1). Particulars: 30 µM. In kind it is functional.

Assay [3] deals with AMP-activated protein kinase, AMPK (Homo sapiens) (UniProt P54646+O43741+P54619+Q9UGJ0+Q9Y478+Q13131+Q9UGI9). Briefly: AMP-dependent Kinase enzyme assay. An in vitro enzyme assay that detects ADP turnover that is directly proportional to AMPK activity. This uses naive AMPK that is activated during the assay with MK-8722. In kind it is functional. The settings on record: 30 µM.

Assay [4] addresses Sialic acid-binding Ig-like lectin 9 (Homo sapiens) (UniProt Q9Y336). Briefly: Hs-Siglec9 ALPHAscreen SOP 20170721. Particulars: 10 µM. A general note: Bead proximity is the source of the signal in Alpha formats.
A further assay deals with Trypanosoma cruzi. Briefly: Trypanosoma cruzi phosphomannomutase and mannose-1-phosphate guanylyltransferase assay. Particulars: 10 µM. In kind it is functional.
Assay [5] deals with T2, Arginase-2, mitochondrial (Homo sapiens) (UniProt P78540).
T2 sequence (whole entry): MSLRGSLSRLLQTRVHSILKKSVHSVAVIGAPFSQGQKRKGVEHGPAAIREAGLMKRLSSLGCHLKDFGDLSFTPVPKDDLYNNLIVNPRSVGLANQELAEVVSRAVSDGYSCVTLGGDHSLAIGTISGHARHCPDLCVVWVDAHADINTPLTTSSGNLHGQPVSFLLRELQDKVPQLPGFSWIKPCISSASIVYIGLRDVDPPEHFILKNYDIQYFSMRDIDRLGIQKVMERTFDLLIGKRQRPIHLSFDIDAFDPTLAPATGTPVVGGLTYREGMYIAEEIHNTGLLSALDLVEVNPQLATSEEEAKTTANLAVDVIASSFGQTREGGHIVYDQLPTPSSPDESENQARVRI
Briefly: in vitro enzyme assay to detect the production of urea directly proportional to the activity of Arginase II. Note: in the data most compounds retested in dose-response had high values. Particulars: 33.3 µM. It is filed as functional.

Assay [6] concerns the target T3, Proteasome subunit beta (Trypanosoma cruzi) (UniProt O96673).
T3 sequence (whole entry): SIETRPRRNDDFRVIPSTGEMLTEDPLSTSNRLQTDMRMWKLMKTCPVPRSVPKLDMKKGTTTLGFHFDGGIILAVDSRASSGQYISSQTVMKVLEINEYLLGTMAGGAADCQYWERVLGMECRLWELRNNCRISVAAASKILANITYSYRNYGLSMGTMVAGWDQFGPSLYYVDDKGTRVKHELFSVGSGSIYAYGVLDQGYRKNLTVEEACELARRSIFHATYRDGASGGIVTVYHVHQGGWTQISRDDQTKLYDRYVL
Briefly: Trypanosoma cruzi proteasome chymotrypsin-like activity (TcProtChymo) assay. Note: in the data most compounds retested in dose-response had high values. It is filed as functional. The settings on record: 9.37 µM.

Another assay is filed under the species Homo sapiens. Briefly: To identify inhibition of the IFN signalling (Jak-Stat) pathway via expression of an eGFP reporter gene under the control of an IFN-stimulated response element (ISRE) containing MxA promoter. It is filed as functional. The settings on record: 30 µM. (In general: Reporter assays use an easily measured gene product as a stand-in for the process of interest.)

The target in assay [7] is T4, Tyrosyl-tRNA synthetase, putative (Trypanosoma cruzi (strain CL Brener)) (UniProt Q4DSP6).
T4 sequence (whole entry): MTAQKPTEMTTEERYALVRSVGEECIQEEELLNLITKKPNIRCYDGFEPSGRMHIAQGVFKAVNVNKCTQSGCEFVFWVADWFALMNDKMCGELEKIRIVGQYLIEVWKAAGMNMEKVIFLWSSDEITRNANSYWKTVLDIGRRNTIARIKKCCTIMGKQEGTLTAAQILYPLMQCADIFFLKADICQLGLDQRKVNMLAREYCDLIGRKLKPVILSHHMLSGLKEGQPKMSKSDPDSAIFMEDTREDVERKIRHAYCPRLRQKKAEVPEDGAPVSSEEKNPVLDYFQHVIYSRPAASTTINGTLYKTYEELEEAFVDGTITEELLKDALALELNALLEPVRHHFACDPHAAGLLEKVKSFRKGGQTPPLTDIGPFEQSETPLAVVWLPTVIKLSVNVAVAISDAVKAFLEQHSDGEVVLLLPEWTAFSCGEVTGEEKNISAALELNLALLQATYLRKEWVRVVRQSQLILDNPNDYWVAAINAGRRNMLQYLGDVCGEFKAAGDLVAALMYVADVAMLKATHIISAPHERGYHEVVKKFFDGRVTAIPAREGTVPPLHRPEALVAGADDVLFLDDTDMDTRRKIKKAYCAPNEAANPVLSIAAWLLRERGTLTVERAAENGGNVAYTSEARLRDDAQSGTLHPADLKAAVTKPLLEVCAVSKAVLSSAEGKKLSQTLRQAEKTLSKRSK
As to the kind of experiment: Trypanosoma cruzi tyrosyl tRNA synthetase (TcYRS) _High Tyrosine SOP. Note: in the data most compounds retested in dose-response had high values. It is filed as functional. Particulars: 30 µM.

The target in assay [8] is T4, Tyrosyl-tRNA synthetase, putative (Trypanosoma cruzi (strain CL Brener)). Briefly: Trypanosoma cruzi tyrosyl tRNA synthetase (TcYRS) SOP. It is filed as functional. The settings on record: 30 µM.
Assay [9] has as its target Chromo domain-containing protein 1 (Saccharomyces cerevisiae (strain ATCC 204508 / S288c) (Baker's yeast)) (UniProt P32657). Briefly: ScCHD-1 Enzyme Inhibition Assay. Note: in the data most compounds retested in dose-response had high values. In kind it is functional. Particulars: 30 µM.

The structures appear in SMILES notation. For part of these data: Entries with a potency or affinity are not part of this list.

Sequence of Protein translocase subunit SecA (Escherichia coli (strain K12)) (P10408 whole entry): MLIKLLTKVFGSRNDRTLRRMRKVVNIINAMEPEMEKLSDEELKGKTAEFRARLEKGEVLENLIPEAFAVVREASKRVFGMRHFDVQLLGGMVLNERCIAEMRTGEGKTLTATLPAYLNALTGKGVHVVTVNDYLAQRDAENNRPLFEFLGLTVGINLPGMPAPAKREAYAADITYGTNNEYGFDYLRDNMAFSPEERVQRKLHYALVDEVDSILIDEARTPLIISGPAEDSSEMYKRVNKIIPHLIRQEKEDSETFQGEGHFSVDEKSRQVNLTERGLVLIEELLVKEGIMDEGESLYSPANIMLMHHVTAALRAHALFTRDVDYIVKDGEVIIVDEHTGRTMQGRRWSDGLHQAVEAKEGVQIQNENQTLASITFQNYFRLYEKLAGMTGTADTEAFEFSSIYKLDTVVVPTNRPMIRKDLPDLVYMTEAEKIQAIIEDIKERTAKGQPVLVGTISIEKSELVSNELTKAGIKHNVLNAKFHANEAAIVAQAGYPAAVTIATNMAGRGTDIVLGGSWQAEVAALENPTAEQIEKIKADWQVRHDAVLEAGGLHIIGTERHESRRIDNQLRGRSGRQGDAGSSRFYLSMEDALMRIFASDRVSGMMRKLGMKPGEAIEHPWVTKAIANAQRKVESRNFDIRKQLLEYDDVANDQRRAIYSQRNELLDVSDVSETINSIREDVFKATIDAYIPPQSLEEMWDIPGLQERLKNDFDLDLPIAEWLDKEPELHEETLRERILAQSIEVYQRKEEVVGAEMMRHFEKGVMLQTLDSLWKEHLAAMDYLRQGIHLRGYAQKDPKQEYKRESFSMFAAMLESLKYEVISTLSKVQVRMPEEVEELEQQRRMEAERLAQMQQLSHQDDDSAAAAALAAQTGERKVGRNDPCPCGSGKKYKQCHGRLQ
Sequence of Sialic acid-binding Ig-like lectin 9 (Homo sapiens) (Q9Y336 whole entry): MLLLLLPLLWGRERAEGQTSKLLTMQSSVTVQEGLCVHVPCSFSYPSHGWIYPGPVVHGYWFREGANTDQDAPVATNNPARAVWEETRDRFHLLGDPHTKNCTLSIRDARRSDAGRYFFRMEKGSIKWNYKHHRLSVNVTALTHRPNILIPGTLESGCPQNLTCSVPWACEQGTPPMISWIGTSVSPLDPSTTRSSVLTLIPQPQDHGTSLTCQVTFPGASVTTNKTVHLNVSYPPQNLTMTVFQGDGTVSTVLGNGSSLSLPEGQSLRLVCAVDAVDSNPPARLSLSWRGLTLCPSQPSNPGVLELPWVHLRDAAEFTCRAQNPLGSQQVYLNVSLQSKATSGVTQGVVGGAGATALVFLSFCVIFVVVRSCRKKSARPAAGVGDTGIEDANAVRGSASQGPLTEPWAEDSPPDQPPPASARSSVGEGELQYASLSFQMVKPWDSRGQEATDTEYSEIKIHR
Sequence of Chromo domain-containing protein 1 (Saccharomyces cerevisiae (strain ATCC 204508 / S288c) (Baker's yeast)) (P32657 whole entry, the tested form may be a part): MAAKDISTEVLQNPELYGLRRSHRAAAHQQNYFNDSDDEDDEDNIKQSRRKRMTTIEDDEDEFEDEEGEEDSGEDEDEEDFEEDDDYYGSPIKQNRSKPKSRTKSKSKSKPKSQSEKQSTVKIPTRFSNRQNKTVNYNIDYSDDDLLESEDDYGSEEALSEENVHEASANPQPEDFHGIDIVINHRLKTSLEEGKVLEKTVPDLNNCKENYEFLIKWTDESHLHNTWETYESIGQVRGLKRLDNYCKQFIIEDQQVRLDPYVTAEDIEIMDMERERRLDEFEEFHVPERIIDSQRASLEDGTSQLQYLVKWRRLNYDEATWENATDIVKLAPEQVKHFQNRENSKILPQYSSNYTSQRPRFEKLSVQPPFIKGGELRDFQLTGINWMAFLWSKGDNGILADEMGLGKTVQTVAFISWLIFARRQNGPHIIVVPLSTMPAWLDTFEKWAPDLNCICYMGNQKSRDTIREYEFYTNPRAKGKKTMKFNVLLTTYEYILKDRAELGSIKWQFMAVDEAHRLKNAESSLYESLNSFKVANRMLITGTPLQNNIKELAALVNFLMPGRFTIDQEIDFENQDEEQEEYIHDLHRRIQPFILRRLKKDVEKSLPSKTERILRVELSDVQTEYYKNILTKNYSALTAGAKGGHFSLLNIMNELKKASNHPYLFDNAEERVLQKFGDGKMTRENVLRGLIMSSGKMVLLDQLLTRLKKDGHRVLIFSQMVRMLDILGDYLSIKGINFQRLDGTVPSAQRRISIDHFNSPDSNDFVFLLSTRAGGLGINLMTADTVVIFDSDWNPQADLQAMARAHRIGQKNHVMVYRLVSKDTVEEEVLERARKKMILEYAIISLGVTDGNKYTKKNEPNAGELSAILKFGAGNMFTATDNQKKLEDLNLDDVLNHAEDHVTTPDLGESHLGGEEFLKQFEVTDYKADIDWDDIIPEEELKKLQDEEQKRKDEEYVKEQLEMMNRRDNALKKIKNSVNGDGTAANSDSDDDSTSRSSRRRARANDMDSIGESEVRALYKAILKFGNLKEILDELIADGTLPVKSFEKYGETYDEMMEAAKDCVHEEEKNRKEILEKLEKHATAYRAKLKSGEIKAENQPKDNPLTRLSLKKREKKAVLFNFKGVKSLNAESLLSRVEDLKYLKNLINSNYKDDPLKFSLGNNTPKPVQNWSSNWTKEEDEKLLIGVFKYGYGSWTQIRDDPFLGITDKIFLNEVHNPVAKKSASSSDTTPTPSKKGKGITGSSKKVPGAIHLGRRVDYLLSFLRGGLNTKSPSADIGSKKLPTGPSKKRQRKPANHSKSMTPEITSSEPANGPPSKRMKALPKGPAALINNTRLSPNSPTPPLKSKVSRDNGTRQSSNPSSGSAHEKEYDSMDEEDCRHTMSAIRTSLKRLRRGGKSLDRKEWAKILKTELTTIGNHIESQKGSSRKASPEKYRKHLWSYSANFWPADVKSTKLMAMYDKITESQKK

Take `Cc1ccc2oc(CNC(C)c3nnc4n3CCCC4)cc2c1` (centres undefined): the Percent Effect in assay [1] was -2.09%; in assay [2], -10.8%; in [3], -8.92%; in [4], -1.29%; with Trypanosoma cruzi, 0.781%; in assay [5], -2.5%. The Percent Effect turned out to be 10.6% in assay [6]; 17.8% in the assay filed under Homo sapiens; 11.9% in [7]; 15.8% in assay [8]; 1.91% in assay [9].

As to `CN(C)CCCNC(=O)CNC(=O)N1CCc2c([nH]c3ccccc23)C1`, the Percent Effect in [1] is -6.34%; in [2], -1.33%; in assay [3] it was 20.1%; in assay [4] it was -2.5%; in the assay with Trypanosoma cruzi, -2.16%; in assay [5] it was -10.4%. The Percent Effect was 9.06% in [6]; 13.6% in the assay listed under Homo sapiens; 1.06% in assay [7]; -5.13% in [8]; -6.13% in [9].

Take `OC[C@H]1CC[C@]2(CC1)CN(Cc1ccccn1)Cc1ccccc1O2`: the Percent Effect is -1.22% in assay [1]; 1.35% in [2]; 15.4% in [3]; 4.6% in assay [4]; -3.56% in the assay with Trypanosoma cruzi; 1.16% in [5]. Besides, the Percent Effect was 1.25% in assay [6]; 5.31% in the assay filed under Homo sapiens; 5.38% in assay [7]; 3.9% in assay [8]; -8.96% in [9].

On to `COc1cccc(CN2CCC(c3cc(O)nc(C)n3)C2)c1` (centres undefined), for which the Percent Effect was -3.18% in assay [1]; 12.2% in [2]; 6.93% in assay [3]; 3.66% in assay [4]; 2.37% in the assay on Trypanosoma cruzi; -3.02% in [5]. For the same molecule, the Percent Effect is 11.7% in assay [6]; 29.9% in the assay listed under Homo sapiens; 6.45% in assay [7]; 14.3% in [8]; -5.62% in [9].

`O=S(=O)(C1CC1)N1CCO[C@H]2[C@H](OCCN3CCCC3)CC[C@@H]21`: the Percent Effect in [1] was 0.18%; in assay [2] it was 18.7%; in assay [3], -5.59%; in assay [4], -6.26%; in the assay on Trypanosoma cruzi it was 5.6%; in [5], -62.2%. Moreover, the Percent Effect in assay [6] is 9.74%; in the assay filed under Homo sapiens, 17.6%; in [7], 5.21%; in assay [8], 20%; in assay [9], -11.8%.

For `CC(C)(C)c1nc(CN2CCCC2CCc2ccccc2)no1` (centres undefined), the Percent Effect in assay [1] is -4.12%; in assay [2] it was -2.6%; in assay [3], 4.97%; in assay [4], -2.77%; with Trypanosoma cruzi, -6.18%; in assay [5] it was -0.712%. Moreover, the Percent Effect in assay [6] is -5.91%; in the assay listed under Homo sapiens it was 27.2%; in [7], 0.971%; in [8] it was -14.6%; in assay [9], 1.21%.

As to `COc1cccc(CCNC(=O)CN2CCN(C)CC2C)c1` (centres undefined), the Percent Effect in assay [1] is -1.66%; in assay [2], 0%; in [3], -4.34%; in assay [4] it was -5.98%; in the assay on Trypanosoma cruzi, -4.92%; in [5], 3.51%. The Percent Effect in assay [6] is 14.5%; in the assay filed under Homo sapiens, 18.7%; in [7] it was 4.95%; in assay [8], 15.8%; in [9] it was -5.6%.

On to `Cc1cnn(CC2CCCCN2C(=O)CN(C)C2CC2)c1` (centres undefined), for which the Percent Effect in assay [1] is 0.161%; in [2] it was 26.6%; in assay [3], -0.801%; in assay [4], -3.2%; in the assay with Trypanosoma cruzi, -0.103%; in [5], -1.94%. Further, the Percent Effect in assay [6] is 16.8%; in the assay filed under Homo sapiens it was -1.15%; in assay [7], 6.25%; in assay [8] it was 15.2%; in assay [9], -24%.

As for `CCc1ccc(NC(=O)N2C[C@H]3C[C@H](C(=O)NC)[C@@H](C2)O3)cc1`, the Percent Effect in [1] is 0.946%; in assay [2] it was 2.6%; in assay [3], 6.04%; in assay [4] it was -3.01%; with Trypanosoma cruzi, -0.0986%; in [5], 0.645%. Besides, the Percent Effect in [6] was determined as 5.4%; in the assay filed under Homo sapiens, 11.2%; in assay [7], 1.06%; in assay [8], 6.41%; in [9], 93.4%.

(Values after ChEMBL document CHEMBL3988442, “University of Dundee, Small-Polar-MMV Screening Library” (2021).)
